Screens: PubChem, National Center for Advancing Translational Sciences (NCATS)
NTMT1 inhibitor – inhibitors of human N-terminal methyltransferase NTMT1; Potency, µM (titrated, usually from 114 µM), inactives show at the highest dose activity change, negative = inhibition, most hits filed as inhibitors; AID 1645870; NTMT1 MTase-Glo SAH luminescence, purified enzyme; Q9BV86; hit rate 2.5% among 59,000;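 note: potency is the fitted concentration of half-maximal effect; plate controls were DMSO vehicle for no effect and no enzyme for full effect; nearly all actives have a fitted effect of over 65% in size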
Target sequence (Q9BV86 whole entry, looked up): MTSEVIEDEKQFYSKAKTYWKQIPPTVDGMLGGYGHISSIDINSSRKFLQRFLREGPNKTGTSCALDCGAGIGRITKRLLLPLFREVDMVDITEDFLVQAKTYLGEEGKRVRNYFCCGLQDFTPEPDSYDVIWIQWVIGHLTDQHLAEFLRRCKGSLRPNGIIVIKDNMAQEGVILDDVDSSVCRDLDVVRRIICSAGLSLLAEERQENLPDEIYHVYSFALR
GALC G270D up – galactocerebrosidase G270D activity enhancement, cell-based. Potency, µM (highest dose often 57.5 µM), usual class: activators. P54803. hit rate 0.1% among 45,000. AID 1159614. 145M-Twi-hGALC-G270D cells (Twitcher mouse brain line with human GALC G270D), HMU-beta-Gal fluorescence, 48 h; note: potency is the fitted concentration of half-maximal effect; 0% is about no effect; nearly all actives have a fitted effect of over 65% in size
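Fluorescence readout: HMU-β-gal cleavage by mutant GALC (0.1 mM final, citrate/phosphate pH 5.2 with 1 mg/mL taurocholate), stopped with carbonate/bicarbonate plus Triton X-100. Cells: murine Twitcher 145M-Twi expressing human G270D GALC; qHTS for activators.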
DRV1 agonist – activates human resolvin D1 receptor GPR32; O75388; CHO-K1 GPR32 beta-arrestin PathHunter luminescence, 90 min; zero percent set by DMSO-only wells; activation, % at 76.9 µM; hit rate 2.5% among 48,000;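 active = activation of at least 60% and not above a set upper limit, about 1 call in 100 departs from these limits; inconclusive = activation of 40% to 60%, or above that upper limit; inactive = activation under 40%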; note: 0% is about no effect
Target sequence (O75388 whole entry, looked up): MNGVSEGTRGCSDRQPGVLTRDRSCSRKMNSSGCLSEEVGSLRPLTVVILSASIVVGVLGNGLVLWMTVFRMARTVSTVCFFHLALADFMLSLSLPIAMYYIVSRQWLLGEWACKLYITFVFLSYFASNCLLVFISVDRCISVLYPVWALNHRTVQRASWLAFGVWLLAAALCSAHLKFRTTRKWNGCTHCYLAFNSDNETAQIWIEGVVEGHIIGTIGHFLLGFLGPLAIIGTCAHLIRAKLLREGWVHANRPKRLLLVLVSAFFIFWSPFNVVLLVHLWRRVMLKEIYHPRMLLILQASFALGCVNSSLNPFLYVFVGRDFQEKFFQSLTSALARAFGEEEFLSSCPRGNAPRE
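PathHunter beta-arrestin recruitment in CHO-K1 cells stably expressing ProLink-tagged GPR32. Cells were exposed to compound for 90 min at 37 C, then chemiluminescence was read after 1 h detection at ambient temperature; DMSO served as basal control.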
p53null 39C tox – p53 null cell cytotoxicity, nonpermissive temperature; H1299 p53-null (neo) cells, 39C, ATPlite viability, 24 h; Potency, µM (top dose mostly 46.1 µM), without a hit: top-dose activity, negative = cell killing, usual class: cytotoxic; hit rate 0.97% among 55,000; AID 904;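 note: potency is the fitted concentration of half-maximal effect; 0% = DMSO only and -100% = full killing by 100 µM tamoxifen; nearly all actives have a fitted effect of over 50% in size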
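Concentration-response (up to 46 uM) was run for 24 h at the nonpermissive 39C on H1299-p53A138V or H1299-neo cells. ATP content was measured with ATPlite luminescence. AC50 values were Hill-modeled after normalizing between DMSO and 100 uM tamoxifen killing.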
p53null 32C kill – selectivity test: cytotoxicity in p53 null cells, permissive temperature; H1299-neo p53 null cells, ATP luminescence, 24 h, 32C; Potency, µM (titrated, usually from 46.1 µM), for inactives: at the top dose activity change, negative = cytotoxicity, usual class: cytotoxic; hit rate 0.62% among 55,000;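 note: potency is the fitted concentration of half-maximal effect; 0% = DMSO only and -100% = full killing by 100 µM tamoxifen; nearly all actives have a fitted effect of over 55% in size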
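We seeded p53-null H1299-neo cells, incubated them overnight at 37C, and added compounds across a range up to 46 uM. After 24 hours at 32C, ATP reagent was applied for 20 min at room temperature and luminescence recorded.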
FH mod – Identification of activators of human fumarate hydratase by quantitative high-throughput screening; FH coupled MDH/diaphorase resazurin fluorescence, 15 min; Potency, µM (highest dose often 79.9 µM), without a hit: at the top dose activity change, negative = inhibition, usual class: inhibitors; hit rate 0.22% among 54,000; AID 1347055, 2019; note: potency is the fitted concentration of half-maximal effect; % is set by controls: 0 for no effect and ±100 for the full control effect; the screen sought activators but most active calls are inhibition curves; nearly all actives have a fitted effect of over 45% in size
The depositor's hits bear a star; i = inactive; ? = inconclusive; · = no result shown; ! = not active in a repeat; [ ] = remark or other dose. Most compounds without a hit are left out; they make up all but 3.9% or so of the library. Unless noted, calls come from the whole dose curve; as a rule, active = well fitted curve in the direction sought with a large enough effect; inconclusive = small, poorly fitted or top-dose-only effect, or another doubt; inactive = no such curve, though single readings can be large; an effect the other way counts as inactive or inconclusive.

SMILES	NTMT1 inhibitor	GALC G270D up	DRV1 agonist	p53null 39C tox	p53null 32C kill	FH mod
CCOC(=O)C1CCN(C(=O)C2(NC(=O)Nc3ccccc3Cl)CCCC2)CC1	10%[57.5 µM]	·	·	·	·	·
O=C(NCCCN1CCN(c2ccc(F)cc2)CC1)Nc1ccc(Cl)cc1	-7%	i	83*	?	-2%	-7%
CC(C)N(CCCNC(=O)Nc1ccc(C(C)(C)C)cc1)C[C@H]1O[C@@H](n2cc(Br)c3c(N)ncnc32)[C@H](O)[C@H]1O	19µM*	·	·	·	·	2%[53.3 µM]
CCOC(=O)N1CCC(NC(=O)c2cnn(-c3cccc(Cl)c3C)c2C2CCN(C(=O)OC(C)(C)C)CC2)CC1	6%	i	9	12%	12%	-15%
COc1cncc(NC(=O)c2cccs2)c1	3%[57.5 µM]	·	·	·	·	·
C=C1CC23CC(=O)C4C(CO)(CO)CCCC4(C)C2CCC1C3 (stereo not drawn)	-6%[29.8 µM]	·	·	·	·	2%[53.3 µM]
Cc1ccccc1NS(=O)(=O)c1ccc2[nH]cc(C(=O)NC3CCCCC3)c(=O)c2c1	-17%	i	-9	-3%	?	?
O=C(NO)c1ccc(CC(=O)N(CCO)c2ccccc2)cc1	10%[4.22 µM]	·	·	·	·	5%
Nc1ncnc2c1c(-c1cccc(OCc3ccccc3)c1)cn2C1CC(CN2CCC2)C1 (stereo not drawn)	10µM*!	·	·	·	·	-16%
CCC1CCCCN1CCCNC(=O)c1cc2c(=O)n(CC)c3ccccc3c2s1 (stereo not drawn)	?	i	-2	-10%	-6%	-8%
O=C(NCCCN1CCN(c2cccc(Cl)c2)CC1)c1cnn(-c2ccc(F)cc2)c1-n1cccc1	-3%	i	?	22µM*	13%	?
O=S(=O)(Nc1cccc(F)c1)c1ccc2[nH]c3c(c2c1)CCCCC3	-11%	i	62*	16µM*	37%	35µM*
O=C(Nc1ccc(O)c(-c2nc3ccccc3o2)c1)c1ccco1	19%	i	84*	-7%	0%	-3%
Cc1ccc(-c2nc3n(n2)C(=O)CC(c2ccc(Cl)cc2)S3)cc1 (stereo not drawn)	3%	i	41	-20%	-2%	-8%
CCOC(=O)N1CCc2c(sc(NCc3sccc3C)c2C(=O)Nc2ccc(OC)cc2OC)C1	6%	i	117*	-3%	4%	-12%
C=C1C(=C/C=C2\CCC[C@]3(C)[C@@H]([C@H](C)/C=C/[C@@H](O)C4CC4)CC[C@@H]23)C[C@@H](O)C[C@@H]1O	-7%[57.5 µM]	i	107*	·	·	-19%[53.3 µM]
Cc1ccc(-c2nc3n(n2)Cc2ccccc2-3)cc1	·	·	·	?	8.9µM*	·
O=C(Nc1ccccc1C(F)(F)F)c1noc2c1CCCCC2	·	·	13	5µM*	10µM*	·
Cc1cccc(CCNC(=O)c2ccc3c(c2)nc2n3CCCCC2)c1	-23%	i	-11	10µM*	10µM*	-7%
O=C(COc1ccc(Br)cc1)N1CCOCC1	·	·	·	16%	-17%	·
CCN(c1ccc(OC)cc1)S(=O)(=O)c1ccc2[nH]c3c(c2c1)CCCCC3	-11%	i	11	48%	-7%	?
CCOc1ccc(Cn2c(CNS(=O)(=O)c3cccc(Cl)c3)nc3cccnc32)cc1	13%	i	-7	14%	-3%	-4%
COc1ccc2nc(-c3cccc(N)c3)[nH]c2c1	·	·	·	8.9µM*	10µM*	·
CC(C)(CC(=O)NCc1ccc(Cl)cc1Cl)CC1=NS(=O)(=O)c2ccccc2N1	2%	i	110*	22%	5%	-29%
COc1ncc(-c2ccc3c(Nc4cc(Oc5cc(F)cc(F)c5)cc(C(=O)O)c4)c(S(=O)(=O)NC4CC4)cnc3c2)c(OC)n1	11µM*!	·	·	·	·	-1%
SMILES	NTMT1 inhibitor	GALC G270D up	DRV1 agonist	p53null 39C tox	p53null 32C kill	FH mod
CC(NC(=O)c1cc2sccc2n1Cc1ccc(F)cc1)c1ccccc1 (stereo not drawn)	12%	i	100*	-10%	-3%	-3%
Cc1ccc(/C=C/C(=O)N2CCN(c3cccc(C(F)(F)F)c3)CC2)cc1	·	·	·	-6%	-17%	·
CC(C)Cn1c(-c2ccccc2Cl)nc2ccccc21	11%	i	14	-27%	-9%	2%
FC(F)(F)c1cc(-c2ncn(/C=C\c3nnco3)n2)cc(C(F)(F)F)c1	5%[57.5 µM]	·	·	·	·	10%
COc1cc2c(Nc3ccc(Cl)c(Cl)c3F)ncnc2cc1OCC1C[C@@H]2CN(C)C[C@@H]2C1 (stereo partly drawn)	11µM*	·	·	·	·	-25%
Cc1nc(-c2ccc(S(=O)(=O)Nc3ccc(C)c(N(C)C)c3)cc2)co1	-7%	i	44	0%	16%	-3%
Cc1cc(O)ccc1C1(c2ccc(O)cc2C)OC(=O)c2ccccc21	·	·	·	5%	8%	·
COCCNc1ccc(NC(=O)c2cccs2)cn1	5%	·	·	·	·	·
COCCN1C(=O)c2[nH]nc(-c3c(C)cc(C)cc3O)c2C1c1cccc(O)c1 (stereo not drawn)	13%	i	85*	12%	9%	3%
CCCn1ccc2c(OCC(=O)NCc3ccccc3Cl)cccc2c1=O	4%	i	69*	-2%	-13%	-39%
Cc1ccccc1NC(=O)Nc1ccc2nc(N3CCN(C)CC3)cc(C)c2c1	-3%	i	31	-1%	2%	3%
Cc1nn(Cc2noc(C(=O)NCc3cccc(F)c3)n2)c(C)c1Br	11%	i	73*	-25%	15%	0%
C=C1CC[C@@H]2[C@@](C)(CO[C@@H]3O[C@H](CO)[C@@H](O)[C@H](O)[C@H]3O)[C@H](O)CC[C@@]2(C)[C@@H]1CC/C(C)=C/CO[C@@H]1O[C@H](CO)[C@@H](O)[C@H](O)[C@H]1O	4%[12.6 µM]	·	·	·	·	0%[20.6 µM]
CCOc1cc2ncc(C#N)c(Nc3ccc(OCc4ccccn4)c(Cl)c3)c2cc1NC(=O)/C=C/CN(C)C	?	·	·	·	·	2%[53.3 µM]
